Measured values published in PubChem BioAssay (NCI).
The panel holds about 83,000 compounds, 20% with a hit somewhere; the sample as a whole holds those more often.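 Note: values are percent growth. 100 is the growth of untreated cells, values between 100 and 0 indicate rising inhibition; between -100 and 0 indicates cell death.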 Calls of active or inactive are those of the source. Rule for the calls: active = growth percent below 10; inactive = the rest.

Assays:
Test in all cases: NCI-60 one-dose screen, 48 h (100 = growth as untreated, 0 = no growth, -100 = all killed)
Details in all cases: 10 µM unless noted
NCI-H23 lung = test system: NCI-H23 lung
NCI-H226 lung = test system: NCI-H226 lung
NCI-H322M lung = test system: NCI-H322M lung
HOP-62 NSCLC = test system: HOP-62 NSCLC
NCI-H460 lung = test system: NCI-H460 lung
HOP-92 NSCLC = test system: HOP-92 NSCLC
A549/ATCC NSCLC = test system: A549/ATCC NSCLC
786-0 renal = test system: 786-0 renal
COLO 205 colon = test system: COLO 205 colon
DU-145 prostate = test system: DU-145 prostate
K-562 leukemia = test system: K-562 leukemia
MALME-3M melanoma = test system: MALME-3M melanoma
MDA-MB-231 breast = test system: MDA-MB-231 breast
RXF 393 renal = test system: RXF 393 renal
SF-268 CNS = test system: SF-268 CNS
SF-295 CNS = test system: SF-295 CNS
SF-539 CNS = test system: SF-539 CNS
UACC-257 melanoma = test system: UACC-257 melanoma
M14 melanoma = test system: M14 melanoma

Measured: growth

O=c1[nH]c(N2CCC(Cc3ccccc3)CC2)nc2sc3c(c12)CCCC3
inactive: NCI-H23 lung 95.9% | NCI-H226 lung 92.3% | NCI-H322M lung 97.1% | HOP-62 NSCLC 94.5% | NCI-H460 lung 102% | HOP-92 NSCLC 91.2% | A549/ATCC NSCLC 77.5% | 786-0 renal 105% | COLO 205 colon 105% | DU-145 prostate 107% | K-562 leukemia 110% | MALME-3M melanoma 102% | MDA-MB-231 breast 106% | RXF 393 renal 104% | SF-268 CNS 95.2% | SF-295 CNS 94.6% | SF-539 CNS 105% | UACC-257 melanoma 85.4% | M14 melanoma 100%

COc1cccc(/C=N\NC(=O)c2ccncc2)c1O
inactive: NCI-H23 lung 58.5% | NCI-H226 lung 61.8% | NCI-H322M lung 19% | HOP-62 NSCLC 50.8% | NCI-H460 lung 15.9% | HOP-92 NSCLC 55.1% | A549/ATCC NSCLC 73.2% | 786-0 renal 35.5% | COLO 205 colon 50.1% | DU-145 prostate 51.7% | K-562 leukemia 71.2% | MALME-3M melanoma 68.3% | MDA-MB-231 breast 47.1% | RXF 393 renal 57.3% | SF-268 CNS 42.2% | SF-295 CNS 55.8% | SF-539 CNS 55.7% | UACC-257 melanoma 49.6% | M14 melanoma 34.4%

CO[C@H]1/C=C/O[C@@]2(C)Oc3c(C)c(O)c4c(O)c(c(/C=N/N5C(C)CN(Cc6ccc(C#N)cc6)CC5C)c(O)c4c3C2=O)NC(=O)/C(C)=C\C=C\[C@H](C)[C@H](O)[C@@H](C)[C@@H](O)[C@@H](C)[C@H](OC(C)=O)[C@@H]1C (some centres undefined)
active: NCI-H460 lung 3.3% | COLO 205 colon 1.58% | MALME-3M melanoma 8.74% | SF-295 CNS 0.574%
inactive: NCI-H23 lung 11.5% | NCI-H226 lung 49.5% | NCI-H322M lung 28.7% | HOP-62 NSCLC 43.8% | HOP-92 NSCLC 27.1% | A549/ATCC NSCLC 21.7% | 786-0 renal 14.1% | DU-145 prostate 45.3% | K-562 leukemia 16.3% | MDA-MB-231 breast 90.3% | RXF 393 renal 43.7% | SF-268 CNS 35% | SF-539 CNS 16% | UACC-257 melanoma 45.1% | M14 melanoma 36.8%

Cc1ccc2nc3c(n2c1)C(=O)C(=O)c1ccccc1-3
active: NCI-H23 lung -12.4% | NCI-H226 lung -44.1% | NCI-H322M lung -80.7% | HOP-62 NSCLC -74.9% | NCI-H460 lung -71.1% | HOP-92 NSCLC -77.2% | A549/ATCC NSCLC -77.3% | 786-0 renal -81% | COLO 205 colon -69.2% | DU-145 prostate -89.5% | K-562 leukemia -48.3% | MALME-3M melanoma -85.2% | MDA-MB-231 breast -48.8% | RXF 393 renal -91.3% | SF-268 CNS -78.2% | SF-295 CNS -71.1% | SF-539 CNS -90.1% | UACC-257 melanoma -90.3% | M14 melanoma -81.3%

OC(c1ccccc1)C(NCc1ccccc1)c1ccccc1 (centres undefined)
inactive: NCI-H23 lung 93.5% | NCI-H226 lung 97.7% | NCI-H322M lung 97.8% | HOP-62 NSCLC 90.5% | NCI-H460 lung 100% | HOP-92 NSCLC 71.8% | A549/ATCC NSCLC 101% | 786-0 renal 87.2% | COLO 205 colon 116% | DU-145 prostate 117% | K-562 leukemia 106% | MALME-3M melanoma 104% | MDA-MB-231 breast 98.3% | RXF 393 renal 107% | SF-268 CNS 92.8% | SF-295 CNS 94% | SF-539 CNS 90.6% | UACC-257 melanoma 110% | M14 melanoma 79.9%

O=C1CSC(c2ccccc2O)N1c1nnc(Cn2ccnc2)o1 (centres undefined)
inactive: NCI-H23 lung 67.9% | NCI-H226 lung 91.4% | NCI-H322M lung 69.6% | HOP-62 NSCLC 67.2% | NCI-H460 lung 34.8% | HOP-92 NSCLC 69.1% | A549/ATCC NSCLC 66.5% | 786-0 renal 59.1% | COLO 205 colon 92.6% | DU-145 prostate 80.9% | K-562 leukemia 43.5% | MALME-3M melanoma 101% | MDA-MB-231 breast 61.6% | RXF 393 renal 74.7% | SF-268 CNS 55.7% | SF-295 CNS 20.7% | SF-539 CNS 55.6% | UACC-257 melanoma 78.7% | M14 melanoma 59.8%

CCCCOP(=O)(OCCCC)C(C(=O)OCC)C(CC(=O)OCC)C(=O)OCC (centres undefined)
inactive: NCI-H23 lung 134% | NCI-H226 lung 99.1% | NCI-H322M lung 107% | HOP-62 NSCLC 104% | NCI-H460 lung 109% | HOP-92 NSCLC 48.4% | A549/ATCC NSCLC 103% | 786-0 renal 106% | COLO 205 colon 107% | DU-145 prostate 122% | K-562 leukemia 109% | MALME-3M melanoma 125% | MDA-MB-231 breast 100% | RXF 393 renal 93.4% | SF-268 CNS 109% | SF-295 CNS 101% | SF-539 CNS 91.4% | M14 melanoma 114%

O=C1/C(=C/c2ccc(F)cc2)Cc2ccccc21
inactive: NCI-H23 lung 99.7% | NCI-H226 lung 94.2% | NCI-H322M lung 95.2% | HOP-62 NSCLC 96.2% | NCI-H460 lung 103% | HOP-92 NSCLC 80.4% | A549/ATCC NSCLC 91.7% | 786-0 renal 96% | COLO 205 colon 115% | DU-145 prostate 104% | K-562 leukemia 110% | MALME-3M melanoma 107% | MDA-MB-231 breast 107% | RXF 393 renal 99.6% | SF-268 CNS 110% | SF-295 CNS 90.8% | SF-539 CNS 107% | M14 melanoma 103%

CNCCCn1c2c(c3ccc(F)cc3c1=O)C(=O)c1cc(OC)cnc1-2
inactive: MDA-MB-231 breast 11.7%
active: NCI-H23 lung -41.5% | NCI-H226 lung -61.2% | NCI-H322M lung -1.98% | HOP-62 NSCLC -30% | NCI-H460 lung -37.6% | HOP-92 NSCLC -12.4% | A549/ATCC NSCLC -71.2% | 786-0 renal -38.3% | COLO 205 colon -33.1% | DU-145 prostate 0.683% | K-562 leukemia 1.41% | MALME-3M melanoma -56.6% | RXF 393 renal -78.8% | SF-268 CNS 4.62% | SF-295 CNS -15.3% | SF-539 CNS -24.7% | UACC-257 melanoma -16.5% | M14 melanoma -10.8%
